Results on 39 molecules are retold here after PubChem BioAssay (EPA / NIEHS).

Several values for one entry are separate records, joined by “and”; a condition that tells them apart may be missing. Equal values may be shown once. The source holds several records for some structures; these can differ, active in one and inactive in another. Activity calls are given as the source filed them. Rule for the calls: active = hit-call score of the fitted dose curve at least 0.9, where 1 is the maximum; inactive = score below 0.9.

Read-out in this assay: urokinase plasminogen activator (uPA), PLAU (gene 5328)
Kind of assay: BSK_BE3C_uPA: BioMAP Diversity Plus: BE3C Assay for urokinase plasminogen activator (uPA) Biomarker Activity (AID 2283038).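 For outcome: uPA read one day after compound addition.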 Conditions: primary human bronchial epithelial cells; actives raise or lower the signal. Here is the method: BSK_BE3C is a cell-based, multiplexed-readout assay that uses bronchial epithelial cell, a human lung primary cell, with measurements taken at 24 hours after chemical dosing in a 96-well plate.BSK_BE3CA is an assay component measured in the BSK_BE3C assay. It measures uPA antibody related to regulation of gene expression using ELISA technology.Data from the assay component BSK_BE3CA was analyzed into 1 assay endpoint. This assay endpoint, BSK_BE3CA, was analyzed with bidirectional fitting relative to DMSO as the negative control and baseline of activity. Using a type of binding reporter, gain or loss-of-signal activity can be used to understand changes in the signaling as they relate to the gene PLAU. Furthermore, this assay endpoint can be referred to as a primary readout, because this assay has produced multiple assay endpoints where this one serves a signaling function. To generalize the intended target to other relatable targets, this assay endpoint is annotated to the protease intended target family, where the subfamily is serine protease.
The levels of cell surface (or secreted, indicated by the prefix "s") biomarker endpoints were measured by ELISA. Overt cytotoxicity to cells in confluent adherent cultures (all systems other than the BT system) was assessed by measuring total protein levels using sulforhodamine B (SRB) staining in parallel cultures at the time of biomarker measurements, indicated as SRB endpoints. For proliferation assays for adherent cell types, individual cell types are cultured at sub-confluence and relative cell numbers quantified by SRB staining at time points optimized for each system (48 h: 3C and CASM3C systems; 72 h: BT and HDF3CGF systems; 96 h: SAg system). SRB was performed by staining cells with 0.1% SRB after fixation with 10% TCA and reading wells at 560 nm.Viability and proliferation of PBMC (T cells) was quantified by Alamar Blue reduction for the SAg and BT systems. For PBMC viability (referred to as PBMC Cytotoxicity within the assay endpoint names), cells were plated (75,000/well in a 96-well plate) and then chemical samples added for 1 h before addition of activators, SEB and TSST-1 (20 ng/mL final concentration each). Cells were incubated for 90 h. Then, Alamar Blue (20 uL/well) (Invitrogen, Cat DAL1100) was added for 6 h, and the plates were read with a fluorescence microplate reader at 546/580 nm (excitation/emission). For PBMC proliferation, cells were plated and activated as above but incubated for only 16 h prior to addition of Alamar Blue. Plates were read after 6 h.
On to `Cc1nn(C)c(Oc2ccccc2)c1C=NOCc1ccc(C(=O)OC(C)(C)C)cc1`, for which the result was inactive.

On to `COC(=O)c1ccccc1C(=O)O`, for which the outcome was inactive.

In the case of `CC(C)(C)[C@@H](O)[C@@H](Cc1ccc(Cl)cc1)n1cncn1`, the result was inactive.

Take `S=C(S)NCCNC(=S)S.[Mn+2].[S-]C([S-])=NCCN=C([S-])[S-].[Zn+2]`: the half-maximal activity concentration (AC50) was 209 nM (active) and 1.08 µM (active) and 2.73 µM (active); the outcome was inactive.

Take `Oc1ccc(C(c2ccc(O)cc2)C(Cl)(Cl)Cl)cc1`: the AC50 is 36.6 µM (active).

`COC(=O)c1cccc(C)c1S(=O)(=O)NC(=O)Nc1nc(OCC(F)(F)F)nc(N(C)C)n1`: the result was inactive.

`c1ccc(Nc2ccccc2)cc1`: the outcome was inactive.

Consider `COCCO`, for which the outcome was inactive.

As to `C[C@]12CC[C@@H]3c4ccc(O)cc4C[C@@H](CCCCCCCCCS(=O)CCCC(F)(F)C(F)(F)F)[C@H]3[C@@H]1CC[C@@H]2O` (stereo not given in full), the result was inactive.

Turning to `CCSC(=O)N(CC(C)C)CC(C)C`, the outcome was inactive.

With `COC(=O)c1ccc(I)cc1S(=O)(=O)NC(=O)Nc1nc(C)nc(OC)n1`, the result was inactive.

Turning to `COC(=O)c1c(Cl)nn(C)c1S(=O)(=O)NC(=O)Nc1nc(OC)cc(OC)n1`, the outcome was inactive.

In the case of `COc1nc(C)nc(NC(=O)NS(=O)(=O)c2ccccc2OCCCl)n1`, the outcome was inactive.

As to `CCOC(=O)[C@H](C)Oc1ccc(Oc2nc3ccc(Cl)cc3o2)cc1`, the outcome was inactive.

On to `CCCN(CCC)c1c([N+](=O)[O-])cc(C(F)(F)F)c(N)c1[N+](=O)[O-]`, for which the result was inactive.

In the case of `O=C(c1ccccc1)C1CCCCC1`, the result was inactive.

On to `CC(C)CCCCCCc1ccc(O)cc1`, for which the half-maximal activity concentration (AC50) is 31.6 µM (active).

For the molecule `CCCCC(CC)COC(=O)c1ccccc1C(=O)O` (stereo not given), the concentration at half-maximal activity (AC50) is 29.9 µM (active).

Regarding `CC(=O)[C@H]1CC[C@H]2[C@@H]3CCC4=CC(=O)CC[C@]4(C)[C@H]3CC[C@]12C`, the outcome was inactive.

Turning to `O=C(c1ccc(O)cc1O)c1ccc(O)cc1O`, the result was inactive.

With `CCOC(=O)COc1cc(-n2ncc(C(F)(F)F)c(C)c2=O)c(F)cc1Cl`, the result was inactive.

As to `COC(=O)c1ccccc1S(=O)(=O)NC(=O)Nc1nc(OC(F)F)cc(OC(F)F)n1`, the result was inactive.

For the molecule `CCOC(=O)NCCOc1ccc(Oc2ccccc2)cc1`, the result was inactive.

On to `CC1(C)C(C=C(Cl)Cl)C1C(=O)OCc1cccc(Oc2ccccc2)c1` (stereo not given), for which the outcome was inactive.

With `CCOC(=O)c1ccc(O)cc1`, the outcome was inactive.

Turning to `COc1c(Cl)ccc(Cl)c1C(=O)O`, the result was inactive.

On to `CCCOC(=O)c1ccc(C(=O)OCCC)nc1`, for which the outcome was inactive.

Consider `CCCN(CCC)C(=O)SCC`, for which the result was inactive.

With `CCC(O)=C1C(=O)CC(C(=O)O)CC1=O` (stereo not given), the result was inactive.

As to `c1ccc2[nH]c(-c3cscn3)nc2c1`, the result was inactive.

In the case of `CCCCOC(=O)[C@@H](C)Oc1ccc(Oc2ccc(C(F)(F)F)cn2)cc1`, the result was inactive.

As to `CCCCC(CC)CN1C(=O)C2C3C=CC(C3)C2C1=O` (stereo not given), the outcome was inactive.

Consider `C[C@]12C[C@H](O)[C@H]3[C@@H](CCC4=CC(=O)CC[C@@]43C)[C@@H]1CC[C@@H]2C(=O)CO`, for which the result was inactive.

In the case of `CCOC(=O)C(C)Oc1ccc(Oc2cnc3cc(Cl)ccc3n2)cc1` (stereo not given), the outcome was inactive.

In the case of `CCC(C)OC(=O)N1CCCCC1CCO` (stereo not given), the outcome was inactive.

Take `C#CCOC(=O)[C@@H](C)Oc1ccc(Oc2ncc(Cl)cc2F)cc1`: the outcome was inactive.

For `N[C@@H](Cc1cc(I)c(Oc2ccc(O)c(I)c2)c(I)c1)C(=O)O`, the result was inactive.

`COC(=O)CSc1cc(N=c2sc(=O)n3n2CCCC3)c(F)cc1Cl`: the result was inactive.

As to `CC(=O)S[C@@H]1CC2=CC(=O)CC[C@]2(C)[C@H]2CC[C@@]3(C)[C@@H](CC[C@@]34CCC(=O)O4)[C@H]12`, the outcome was inactive.
